# The supplement of paper PMC12350171
# Structures can show the parent of a compound that is named as a salt. Unmarked numbers belong to inactive results.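 The calls were made as follows: active = normalised median growth AUC below 0.1 of DMSO control; inactive = AUC 0.1 or higher.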
# Tests used:
# Test in all cases: growth AUC normalised to DMSO control (median) (fraction of control); higher = less growth inhibition, active = hit call of the paper
# Details in all cases: 20 µM
# P. vulgatus RND KO = system: P. vulgatus RND KO
# Summary of the method: (§1)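 In 96-well plates of mGAM seeded at OD578 0.01, strains that had been passaged twice overnight without oxygen were exposed to approved-drug library compounds at 20 μM with 1% DMSO. Hourly OD578 readings were taken for 24 h in an anaerobic incubator. The trapezoidal-rule area under the curve, with curves truncated at entry into stationary phase, was expressed relative to same-plate vehicle wells as the median of three biological replicates.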
# P. vulgatus WT = system: P. vulgatus WT
# Summary of the method: as §1
# [1] = system: S. enterica typhimurium WT
# Summary of the method: as §1
# [2] = system: S. enterica typhimurium tolC KO
# Summary of the method: as §1
# 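Also: active when median AUC fell below 0.1.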
Structure (SMILES),growth AUC normalised to DMSO control (P. vulgatus RND KO),growth AUC normalised to DMSO control (P. vulgatus WT),growth AUC normalised to DMSO control [1],growth AUC normalised to DMSO control [2]
CN1CC(O)c2cc(N=NC(N)=O)c(O)cc21 (configuration not stated) [Carbazochrome],0.999,1.01,0.999,0.952
COc1c(O)cc2c(c1O)[C@@H]1O[C@H](CO)[C@@H](O)[C@H](O)[C@H]1OC2=O [Bergenin],1.04,1.01,1.02,0.995
CO/N=C(\C(=O)N[C@@H]1C(=O)N2C(C(=O)[O-])=C(C[n+]3cccc4c3CCC4)CS[C@H]12)c1csc(N)n1 [Cefpirome sulfate],0.0131 (active),0.00672 (active),0.00453 (active),0.00385 (active)
C[C@H]1[C@@H](O)O[C@@H]2O[C@@]3(C)CC[C@H]4[C@H](C)CC[C@@H]1[C@@]24OO3 [Artenimol],1.04,1.04,1,1
CCC(=O)c1ccc(O)cc1 [Paroxypropione],1,0.985,0.994,1
CCCCS(=O)(=O)N[C@@H](Cc1ccc(OCCCCC2CCNCC2)cc1)C(=O)O [Tirofiban hydrochloride],0.994,0.99,0.989,0.964
C[C@H]1[C@H](OC(=O)CCC(=O)O)O[C@@H]2O[C@@]3(C)CC[C@H]4[C@H](C)CC[C@@H]1[C@@]24OO3 [Artesunate],1.01,1,1,1.01
CCOC(=O)[C@H](CCc1ccccc1)N[C@H]1CS[C@H](c2cccs2)CN(CC(=O)O)C1=O [Temocapril hydrochloride],1.02,1.03,1,1
CCC(NC(C)C)C(O)c1ccc(O)c2[nH]c(=O)ccc12 (configuration not stated) [Procaterol hydrochloride],1.08,1.09,1,0.987
CC1(C)S[C@@H]2[C@H](NC(=O)C(c3ccccc3)S(=O)(=O)O)C(=O)N2[C@H]1C(=O)O (some centres not stated) [Sulbenicillin sodium salt],0.00728 (active),0.00538 (active),0.116,0.00823 (active)
CC(C)(CO)[C@@H](O)C(=O)NCCC(=O)NCCSSCCNC(=O)CCNC(=O)[C@H](O)C(C)(C)CO [D-Pantethine],1.01,1.01,1,1
CCCCC(=O)N(Cc1ccc(-c2ccccc2-c2nnn[nH]2)cc1)[C@H](C(=O)O)C(C)C [Valsartan],1.04,1.02,1.02,1.02
C[C@@H](NCCCc1cccc(C(F)(F)F)c1)c1cccc2ccccc12 [Cinacalcet hydrochloride],1.01,1.02,1.01,0.996
O=C(O)C1CSCN1 (configuration not stated) [Timonacic],0.993,0.999,0.998,0.998
CC1=C(C(=O)O)N2C(=O)[C@@H](NC(=O)[C@H](N)C3=CCC=CC3)[C@H]2SC1 [Cephradine monohydrate],1.04,1.05,0.991,1.01
COc1cc(N)cn[n+]1-c1ccccc1 [Amezinium metilsulfate],1.01,1,1,1
CC(C)CN(C[C@@H](O)[C@H](Cc1ccccc1)NC(=O)O[C@H]1CCOC1)S(=O)(=O)c1ccc(N)cc1 [Amprenavir],1.01,1.06,0.995,0.995

Structure (SMILES),growth AUC normalised to DMSO control (P. vulgatus RND KO),growth AUC normalised to DMSO control (P. vulgatus WT),growth AUC normalised to DMSO control [1],growth AUC normalised to DMSO control [2]
COc1cc(Nc2c(C#N)cnc3cc(OCCCN4CCN(C)CC4)c(OC)cc23)c(Cl)cc1Cl [Bosutinib],1,0.947,1,0.98
O=C(O)c1ccccc1Nc1cc(Cl)ccc1C(=O)O [Lobenzarit disodium],0.992,1.02,1.02,0.959
Brc1c(NC2=NCCN2)ccc2nccnc12 [Brimonidine L-tartrate],0.994,1.02,0.999,1.01
CC(=O)OCC(=O)[C@@]1(O)CC[C@H]2[C@@H]3CCC4=CC(=O)C=C[C@]4(C)[C@@]3(Cl)[C@@H](Cl)C[C@@]21C [Dichlorisone acetate],0.976,0.97,0.989,0.956
Nc1cc(C(Cl)=C(Cl)Cl)c(S(N)(=O)=O)cc1S(N)(=O)=O [Clorsulon],1.02,0.998,1,0.999
CCOC(=O)OC(C)OC1=C(C(=O)Nc2ccccn2)N(C)S(=O)(=O)c2ccccc21 (configuration not stated) [Ampiroxicam],0.999,0.988,1,0.986
C=C1CC[C@H](O)C/C1=C/C=C1\CCC[C@]2(C)[C@@H]([C@H](C)CCCC(C)C)CC[C@@H]12 [Cholecalciferol],1.05,1.07,0.999,0.982
CC(C)c1ccc2oc3nc(N)c(C(=O)O)cc3c(=O)c2c1 [Amlexanox],1.02,1.01,0.996,0.971
O=C(Oc1ccccc1)c1ccccc1O [Phenyl salicylate],1.03,1.06,1.01,0.975
CC(C(=O)O)c1ccc2c(c1)CC(=O)c1ccccc1S2 (configuration not stated) [Zaltoprofen],1.02,1.01,0.998,0.978
O=C1CN2Cc3c(ccc(Cl)c3Cl)N=C2N1 [Anagrelide],1.01,0.996,0.994,0.957
CN(C)c1ccc2nc3ccc(=[N+](C)C)cc-3sc2c1 [Methylene blue],1,1.02,0.98,0.862
Cc1cc(C#N)cc(C)c1Oc1nc(Nc2ccc(C#N)cc2)nc(N)c1Br [Etravirine],1.03,1.02,1.01,1.01
O=P(O)(O)C(O)(Cc1cccnc1)P(=O)(O)O [Risedronic acid monohydrate],0.976,0.999,1.01,1
C/C(=C1\CCOC(=O)S1)N(C=O)Cc1cnc(C)nc1N [Cycotiamine],1.01,1.07,0.995,1
N[C@@H](Cc1c[nH]c2ccccc12)C(=O)O [L-Tryptophan],1,1.03,0.994,0.989
